Source: PubChem BioAssay AID1445 (SRMLSC, 2008)
Screen size: about 220,000 compounds; about 910 (0.41%) were called active. The list comes from a sample in which actives are over-represented; it also holds similar structures and randomly drawn compounds. Measured potencies and affinities stand elsewhere. Unmarked numbers belong to inactive results.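 How the source made its calls: active means primary inhibition above the hit cutoff, then over 50% inhibition at one or more dose response concentrations (cut at about 23% in these data, passing the limit was not always enough); inconclusive means conflicting primary data, or primary hits not chosen for dose response; inactive means low primary inhibition, or under 50% at every dose.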

biological target: Aminopeptidase N (Plasmodium falciparum (isolate 3D7)) (UniProt O96935); experiment: P. falciparum M1AAP inhibitors, biochemical, fluorogenic H-Leu-NHMec substrate, 1536-well (AID 1445); conditions: recombinant M1AAP, H-Leu-NHMec fluorogenic kinetic assay; at 30 µM, active compounds read high unless noted;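 further: plate controls were DMSO full reaction for no effect and no enzyme background for full effect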
Sequence (O96935 whole entry, looked up): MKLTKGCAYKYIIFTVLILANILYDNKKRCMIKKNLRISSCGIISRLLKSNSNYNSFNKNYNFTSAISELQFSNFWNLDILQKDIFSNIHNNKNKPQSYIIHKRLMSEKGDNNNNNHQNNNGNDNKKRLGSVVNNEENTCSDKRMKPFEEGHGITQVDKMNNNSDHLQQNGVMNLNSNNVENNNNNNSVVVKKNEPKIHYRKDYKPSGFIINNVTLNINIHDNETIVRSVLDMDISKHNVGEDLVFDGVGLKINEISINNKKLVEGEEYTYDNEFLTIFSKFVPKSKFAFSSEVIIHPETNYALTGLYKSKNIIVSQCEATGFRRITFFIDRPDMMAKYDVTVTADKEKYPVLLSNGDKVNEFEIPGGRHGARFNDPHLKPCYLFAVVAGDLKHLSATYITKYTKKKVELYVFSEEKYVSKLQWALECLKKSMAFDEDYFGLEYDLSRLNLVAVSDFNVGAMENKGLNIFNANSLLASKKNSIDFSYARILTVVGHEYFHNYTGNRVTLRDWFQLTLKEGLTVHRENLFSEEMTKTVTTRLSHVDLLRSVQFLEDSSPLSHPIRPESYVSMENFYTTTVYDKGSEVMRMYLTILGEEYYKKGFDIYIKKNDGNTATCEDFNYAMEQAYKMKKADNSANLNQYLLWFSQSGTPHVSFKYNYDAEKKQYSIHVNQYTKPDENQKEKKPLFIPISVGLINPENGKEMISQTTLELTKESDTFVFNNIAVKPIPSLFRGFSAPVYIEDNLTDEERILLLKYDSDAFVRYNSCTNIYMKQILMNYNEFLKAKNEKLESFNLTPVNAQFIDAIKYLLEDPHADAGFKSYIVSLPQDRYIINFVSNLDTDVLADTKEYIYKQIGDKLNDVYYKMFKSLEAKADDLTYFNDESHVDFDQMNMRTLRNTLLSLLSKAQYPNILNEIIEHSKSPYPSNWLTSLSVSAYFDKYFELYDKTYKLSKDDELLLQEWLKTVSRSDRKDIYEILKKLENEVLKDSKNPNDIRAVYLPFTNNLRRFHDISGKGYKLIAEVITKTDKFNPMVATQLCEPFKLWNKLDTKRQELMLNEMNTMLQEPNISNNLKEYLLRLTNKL

SMILES | inhibition
O=C(/C=C/c1ccccc1Cl)N(Cc1ccccc1)C1CCS(=O)(=O)C1 (configuration not stated) | 0.49%
C=CCn1c(=O)c2c(nc3n2CC(C)CN3c2cccc(OC)c2)n(C)c1=O (configuration not stated) | 26.4% (active)
CN(CCc1ccccn1)C(=O)Nc1ccc(C(C)(C)C)cc1 | 2.28%
CC(=O)Nc1ccc(S(=O)(=O)NCC(=O)OCC(=O)NC(=O)c2cccn2C)cc1 | 3.48%
CCOc1ccccc1OCC(=O)Nc1nnc(C)s1 | 0.54%
Oc1c(Cl)cc(Cl)c2cccnc12 | -7.26%
CCCCCc1nc2sc3c(c2c(=O)n1NC(=O)c1ccc([N+](=O)[O-])cc1)CC(C)(C)OC3 | 4.81%
O=C(O)CC/C(=N\Nc1ccc([N+](=O)[O-])cc1)c1ccccc1 | 7.87%
Cc1ccc(C(C(=O)NC2CCCCC2)N(C(=O)c2csnn2)C2CC2)o1 (configuration not stated) | 9.01%
O=c1[nH]c(N2CCOCC2)nc2c1CCCC2 | 15.6%
N=c1c(C(=O)NCC2CCCO2)cc2c(=O)n3ccccc3nc2n1Cc1cccnc1 (configuration not stated) | 20%
Cc1cc(C)n(CC(=O)N/N=C/c2ccc([N+](=O)[O-])s2)n1 | 13.2%
CC(C)(C)NS(=O)(=O)c1ccc(CCC(=O)NCc2ccc3c(c2)OCO3)cc1 | 18.7%
CC12COC3(C(=O)NCCc4ccccc4)CC1CCC32C (configuration not stated) | 3.11%
Cc1ccc(C(=O)ON=C2CCN(c3ccc([N+](=O)[O-])cc3)CC2)cc1 | 14.4%
COc1ccc(C2C(C(=O)OCC(=O)N3CCCCC3)CCC(=O)N2c2ccc(OC)cc2)cc1 (configuration not stated) | 0.13%
C=CCc1cccc2cc(C(=O)NNC(=O)c3ccncc3)c(=O)oc12 | 20.9%
O=C(Nc1ccc(F)cc1)c1ccccc1S(=O)(=O)c1ccccc1[N+](=O)[O-] | 10.1%
Cc1nc(CC(=O)Nc2nc(C(C)(C)C)cs2)cs1 | 13.3%
O=C(CSc1nc(O)cc(=O)[nH]1)N1c2ccccc2Sc2ccccc21 | 18.4%
CCc1ccc2nc(N3C(=O)C(O)=C(C(=O)c4ccco4)C3c3cccs3)sc2c1 (configuration not stated) | 14.9%
Cc1cc(C)n(-c2ccc(C(=O)OCC(=O)c3c(N)n(C)c(=O)n(C)c3=O)cc2)n1 | 4.93%
Cc1ccc(C)c2[nH]c(=O)c(C(c3nnnn3Cc3ccco3)N3CCc4ccccc4C3)cc12 (configuration not stated) | 24.6% (active)

SMILES | inhibition
Cc1nnc(SCC(=O)NCCN2C(=O)CSC2=O)s1 | 2.17%
O=C(O)c1ccc(Nc2nc(-c3cccnc3)nc3ccccc23)cc1 | 10.8%
O=C(CO/N=C/c1c(Cl)cccc1Cl)NNC(=O)c1cccc(Cl)c1 | 0.37%
CN(CC(=O)NC1CCCCC1)S(=O)(=O)c1ccc(Cl)cc1 | -0.77%
Cc1oc(C(=O)O)cc1COc1ccc2c3c(c(=O)oc2c1)CCC3 | 5.26%
CCOc1ccc(S(=O)(=O)N2CCOCC2)cc1[N+](=O)[O-] | 1.27%
Cc1ccc(CSCC(=O)N/N=C/c2sccc2C)cc1 | -0.66%
O=C(O)CSc1nc(-c2cccs2)cc(C(F)(F)F)n1 | -2.67%
c1ccc(Oc2cccc(NC3=NCCC3)c2)cc1 | 29.3% (active)
O=C(O)c1cc(-c2ccco2)nc2cc3ccccc3cc12 | 15.5%
CCS(=O)(=O)N1CCCC(C(=O)NCc2ccc3c(c2)OCO3)C1 (configuration not stated) | 1.85%
COC(=O)C(=Nc1ccccc1)/C(C(=O)C(=O)N(C)c1ccccc1)=C(\O)c1ccccc1 | 16.3%
C=CCn1c(CNc2ccc(C)cc2)nnc1SCC(=O)N/N=C/c1ccc(O)cc1O | 37% (active)
O=C(Nc1nnc(C2CC2)s1)C1CCCO1 (configuration not stated) | -7.06%
OCCNCCOc1ccccc1F | 7.92%
FC(F)(F)c1cccc(OCCN2CCN(Cc3ccccc3)CC2)c1 | -0.96%
O=C(Nc1cccc(-c2nc3ccccc3o2)c1)c1cccnc1 | 8.84%
CC(/C=N/NC(=O)Cn1cnc2c1c(=O)n(C)c(=O)n2C)=C\c1ccco1 | 5.25%
CC1CCN(S(=O)(=O)c2ccc(NC(=O)CCN3C(=O)c4ccccc4C3=O)cc2)CC1 | 4.02%
COc1ccc(C2CC(c3ccccc3)=NN2c2ccc(S(N)(=O)=O)cc2)cc1OC (configuration not stated) | 19.9%
COc1ccc(C2c3ccc(O)cc3Oc3ncn(CCCO)c(=N)c32)cc1 (configuration not stated) | 8.86%
N#Cc1cc2c(nc1Cl)CCCC2 | 3.36%
COC(=O)[C@@H](NC(=O)NC(C)CCc1ccccc1)C(C)C (some centres not stated) | 23.4% (active)

SMILES | inhibition
COc1ccc(N(C(=O)C(C)C)S(=O)(=O)c2ccc3c(c2)n(C)c(=O)n3C)cc1 | 4.01%
CNC(=O)c1ccc(-c2ccccc2)s1 | 1.69%
COC(=O)c1cc(C(=O)OC)cc(N2C(=O)CC(NNC(=O)c3ccccc3Br)C2=O)c1 (configuration not stated) | 17.2%
COc1cc(/C=N/NC(=O)Cc2c[nH]c3ccccc23)cc(OC)c1OC | 8.03%
COc1cccc(C(=O)/C(C#N)=N/Nc2cccc(-c3ccnc(C)n3)c2)c1 | 8.84%
COc1ccc(OC)c2sc(NC(=O)c3ccc(S(=O)(=O)N(C)C)cc3)nc12 | 23.5% (active)
O=S(=O)(c1ccc2ccccc2c1)N1CCN(C(=S)Nc2ccc(F)cc2)CC1 | 3.26%
CCOCCCn1c(=S)[nH]c2cc(C(=O)NCCCN(CC)CC)ccc2c1=O | 12.3%
COc1ccc(O)c(C2NC(CC(C)C)(C(=O)O)C3C(=O)N(Cc4ccccc4)C(=O)C23)c1 (configuration not stated) | 13.5%
CN(C)CCCNC(=O)c1cc(C(=O)C2CCCCC2)c[nH]1 | 3.52%
CCOC(=O)c1cc2c(=O)[nH]ccc2nc1C(F)(F)F | 5.5%
O=C(O)CC1S/C(=N/N=C/c2ccc(-c3ccc(Cl)cc3[N+](=O)[O-])o2)NC1=O (configuration not stated) | 20.8%
CCC(C)(C)NC(=O)C(c1cccnc1)N(C(=O)c1csnn1)c1ccccc1 (configuration not stated) | -0.28%
CC(=O)Nc1nc2n(n1)C(c1ccccc1)C=C(c1ccccc1)N2 (configuration not stated) | 21.9%
COc1ccc(NC(=O)NCc2ccco2)c(OC)c1 | 1.06%
CC1(C)CC(=O)C2=C(C1)Nc1ccccc1NC2c1ccccn1 (configuration not stated) | 8.61%
CCOC(=O)c1[nH]cnc1C(=O)Nc1ccc(C)cc1 | 2.53%
CCCc1nnc(NC(=O)CCC(=O)N2CCN(S(=O)(=O)c3ccc(C)cc3)CC2)s1 | 3.35%
CC1CCCN(Cc2c(O)ccc3c(=O)c(-c4nc5ccccc5s4)c(N)oc23)C1 (configuration not stated) | 24.6% (active)
Cc1ccc(/C=N/N=C2\SCC(=O)N2CC2CC2)cc1 | 3.09%
CCOc1cc(/C=C/c2ccc3cccc([N+](=O)[O-])c3n2)cc(Cl)c1O | 9.51%
CCCC[C@@H]1CNC(=S)N1CCCc1cc(OC)c(OC)c(OC)c1 | 2.36%
CSc1nnnn1-c1ccc(C(=O)O)cc1 | 5.73%

SMILES | inhibition
Fc1ccccc1-c1nc2nc3ccccc3nc2n1CC1CCCO1 (configuration not stated) | 14.5%
COc1cccc(/C=N/NC(=O)CN2CC(c3ccccc3)CC2=O)c1OC (configuration not stated) | 0.13%
O=C(NCCc1nc2ccccc2[nH]1)/C(=C/c1ccc2c(c1)OCO2)NC(=O)c1ccccc1Cl | 4.92%
S=C(Nc1ccc(Br)cc1)N1CCn2cccc2C1c1cccnc1 (configuration not stated) | 10.1%
Cc1nnc(SCC(=O)N2CCN(C(=O)c3ccco3)CC2)n1-c1ccccc1 | -1.57%
Cc1ccc2cc(CN(Cc3ccco3)S(=O)(=O)c3c(C)ccc4nsnc34)c(=O)[nH]c2c1 | 8.06%
CCOC(=O)N(C)OC(=O)Nc1ccc(Cl)c(Cl)c1 | 24% (active)
CCN1CCCC1CNC(=O)C(=O)Nc1ccccc1 (configuration not stated) | 4.81%
CC1CCc2nc3ccc(S(=O)(=O)N4CCC(C(=O)N5CCCCC5)CC4)cc3c(C(=O)O)c2C1 (configuration not stated) | 7.8%
CC1=C(C#N)C(=O)NC(=O)/C1=C/c1ccc(-c2ccc(S(N)(=O)=O)cc2)o1 | 28.5%
Cc1nc(/C(=N/O)C(N)=O)cs1 | 3.08%
Oc1ccc(N=Nc2n[nH]c(-c3ccc(Br)cc3)n2)cc1 | 14.1%
Cc1ccc2[nH]c(=O)c(CN(Cc3ccco3)S(=O)(=O)c3c(C)ccc4nsnc34)cc2c1 | 24.1% (active)
O=C(NCc1ccccc1)C1CCN(C(=O)NCc2ccccc2)CC1 | 17.5%
CCCCn1c(SCC(=O)Nc2nccs2)nc2ccccc2c1=O | 1.43%
CCN(CC)CC(C)CNC(=O)CN1C(=O)CSc2ccc(S(=O)(=O)N3CCOCC3)cc21 (configuration not stated) | 8.54%
Cc1c(NC(=O)c2ccc3c(c2)C(=O)N(Cc2ccco2)C3=O)cccc1C(=O)O | 3.77%
Brc1cc2c(cc1C1Nc3ccccc3C3C=CCC31)OCO2 (configuration not stated) | 6.9%
O=C(Nc1ccc(O)cc1)c1ccc2c(c1)C(=O)N(Cc1ccco1)C2=O | 3.19%
CC(=O)N=c1sc2cc(C)ccc2n1C | 3.39%
Cc1nn2c(N3CCCC3)c3c(nc2c1-c1ccccc1)CCC3 | 7%
COC(=O)C(=C/C(C)=C/c1cccs1)C(=O)OC | 13.8%
COc1cc(/C=C2\SC(=Nc3ccccc3)N(CCc3c[nH]c4ccccc34)C2=O)ccc1OC(C)C(=O)O (configuration not stated) | 16.3%
